AF4-AF9 inh = blocks AF4 peptide binding to human AF9; P42568; AlphaScreen, biotin-AF4 peptide binding to FLAG-AF9; inhibition, % at 10 µM; 350,000 compounds, 0.47% hits;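 active = every replicate reaching a set inhibition limit, whatever the replicate mean, cut at about 25% in these data; inconclusive = mean inhibition reaches that limit but some replicates miss it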
Target sequence (P42568 whole entry, looked up): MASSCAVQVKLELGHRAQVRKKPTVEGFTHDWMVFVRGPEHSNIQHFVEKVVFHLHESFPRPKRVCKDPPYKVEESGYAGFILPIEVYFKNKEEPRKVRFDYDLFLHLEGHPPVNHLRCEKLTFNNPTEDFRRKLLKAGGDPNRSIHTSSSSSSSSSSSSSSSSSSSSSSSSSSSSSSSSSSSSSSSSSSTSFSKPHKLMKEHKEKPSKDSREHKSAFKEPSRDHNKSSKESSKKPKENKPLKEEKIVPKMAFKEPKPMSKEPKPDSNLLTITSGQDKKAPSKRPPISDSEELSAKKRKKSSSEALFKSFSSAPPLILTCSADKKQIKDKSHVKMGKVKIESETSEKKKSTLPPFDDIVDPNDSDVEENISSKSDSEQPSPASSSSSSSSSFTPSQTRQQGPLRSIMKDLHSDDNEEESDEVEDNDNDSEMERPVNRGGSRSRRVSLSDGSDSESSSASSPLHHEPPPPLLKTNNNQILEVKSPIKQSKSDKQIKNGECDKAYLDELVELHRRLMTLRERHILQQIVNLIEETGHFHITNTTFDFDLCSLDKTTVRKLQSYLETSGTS
esBAF inh = inhibitors of esBAF chromatin remodeling in mouse ES cells | Bmi1-luciferase knock-in reporter, 24 h; 100% = twice the neutral-well signal | reporter increase, % at 12.5 µM | 350,000 compounds, 2% hits; in the data active = activation above about 40%; inconclusive = no clear call, values can overlap the other calls;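 note: a rise in the Bmi1 reporter signal indicates esBAF inhibition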
Ecoli rRNA inh = inhibitors of bacterial rRNA selective over humanized ribosomes; GFP signal change (wild-type ribosome), % (no concentration beside the values); E. coli WT GFP vs humanized-ribosome RFP mutants, fluorescence, 24 h; hits give low values; DMSO median 0, no signal -100; 350,000 compounds, 1.6% hits;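 active = significant combined selectivity score with lowered wild-type GFP, culture density cut under 30%, mutant RFP and density less affected; inactive = any of these conditions unmet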
Wnt bcat act = activators of Wnt/beta-catenin signaling; 300,000 compounds, 1.2% hits; activation, % at 9.35 µM; Wnt/beta-catenin reporter cell assay, activator, plate reader; in the data active = activation above about 30%, passing the limit was not always enough; inconclusive = no clear call, values can overlap the other calls
MITF act = activators of MITF-driven TRPM1 promoter activity in SK-MEL-5 cells | SK-MEL-5 TRPM1-promoter luciferase, 24 h; % of positive control, neutral wells = 0 | activation, % at 12.5 µM | 300,000 compounds, 0.75% hits;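 active = mean activation of at least 80% with every replicate also reaching 80%; inconclusive = mean reaches 80% but some replicate falls short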
Numbers stand for hits; . = inactive; ? = inconclusive; / = no result given. Hits are enriched below; roughly 3.7% of the tested compounds scored in any of these assays.

SMILES | AF4-AF9 inh | esBAF inh | Ecoli rRNA inh | Wnt bcat act | MITF act
CC/C(=N\NC(=O)c1ccccc1)c1c(O)n(C2CCCCC2)c(=O)[nH]c1=O | . | . | . | . | .
Cc1cc(C(=O)Nc2ccccc2)nn1C(C)(C)C | . | / | . | 37 | /
COc1cccc(CC(=O)N2CCN(Cc3cccc(Cl)c3)CC2)c1 | . | . | . | . | .
Cc1[nH]c2ccccc2c1C1=CCNCC1 | 37.6 | . | . | . | .
CCC(=Nc1ccccc1N)c1c(O)[nH]c(=O)[nH]c1=O | . | 51 | . | . | .
CN1C2(C)c3ccccc3C1(c1ccccc1)c1ccccc12 | / | / | . | . | /
CC1(C)CN=C(Nc2nc3ccccc3s2)S1 | / | 50.4 | / | / | .
Cc1ccc2nc(-c3ccc(CN4CCC(n5nnc6ccccc65)CC4)cc3)c(-c3ccccc3)nc2c1 | . | / | / | . | /
CC(=NCCc1ccccc1)c1c(O)n(C)c(=O)n(C)c1=O | . | / | . | . | .
Cc1cc(OC(=O)N(C)C)nc(SCc2c(Cl)cccc2Cl)n1 | / | / | -18 | . | /
N#Cc1cc2c(nc1SCC(=O)Nc1ccc(Cl)cc1)C1CCN2CC1 | . | 46 | . | . | .
N/C(=N\[N+](=O)[O-])N1CCN(C(=O)c2ccccn2)CC1 | . | . | . | . | .
COc1ccc(-c2nc3ccccc3c(=O)o2)cc1 | . | 50 | / | . | .
Nc1ccccc1C(=O)OCCc1ccccc1 | / | . | . | 67.6 | 85.4
CN(Cc1cccc(-c2cccnc2)c1)C(=O)Oc1ccc([N+](=O)[O-])cc1 | . | / | . | . | /
CN1CCN(c2ccc([N+](=O)[O-])c(N)c2)CC1 | / | / | / | . | .
OC1/C(=C/c2ccc(Cl)cc2Cl)N2CCC1CC2 (stereo not drawn) | . | . | . | . | .
C[C@]12CCC3C(CC[C@H]4C[C@@H](O)CC[C@]34C)C1C[C@@H](O)C2=O (stereo partly drawn) | . | . | -23 | . | /
O=C(c1ccc(Cl)cc1)C1CCCN(Cc2ccc3nonc3c2)C1 (stereo not drawn) | . | . | -27.8 | . | .
COc1cccc(N2CCN(Cc3ccc(Cl)cc3)CC2)c1 | . | . | -33 | . | .
O=Cc1cn(Cc2cccc([N+](=O)[O-])c2)c2ccccc12 | . | / | -21 | . | .
O=C(CN1CC=C(c2ccccc2)CC1)Nc1cc(Cl)ccc1Cl | . | / | . | . | .
c1ccc(-c2ccc(-c3n(-c4ccccn4)c4ccccc4[n+]3-c3ccccn3)cc2)cc1 | . | / | . | . | .
CN(C)c1ccc(NC(=O)CN2C(=O)CN=C(c3ccccc3)c3cc(Cl)ccc32)cc1 | 27 | . | . | . | .
Cn1c(O)c(Cc2ccc(OCc3ccccc3)cc2)c(=O)n(C)c1=O | . | . | . | 33.3 | .
SMILES | AF4-AF9 inh | esBAF inh | Ecoli rRNA inh | Wnt bcat act | MITF act
COc1ccc(-c2cc(=O)c3c(OC)c(OC)c(OC)cc3o2)cc1 | . | . | -30 | . | .
COC(=O)C1C(O)C(C)C(O)C(C)/C=C\C=C(/C)C(=O)Nc2c(C)c(OC(C)=O)c3c(c2O)C(=O)C(C)=C2OCOC(=C23)/C(C)=C/C(C)(O)C(O)C(C)C1O (stereo not drawn) | . | . | -17 | . | .
CCOc1cc2c(cc1OCC)-n1cccc1C(c1cc(C)c(OC)cc1C)NC2 (stereo not drawn) | . | . | . | . | .
Fc1cccc(CN2CCN(c3ccc(Cl)cc3)CC2)c1 | . | . | . | . | .
CC[n+]1c(-c2ccccc2)c2cc(N)ccc2c2ccc(N)cc21 | 30 | / | . | . | .
C1=C(c2ccccc2)CCNC1 | . | . | . | . | .
NC(Cc1nc2ccccc2[nH]1)c1ccc(Cl)cc1 (stereo not drawn) | / | / | -45.4 | . | /
CCOC(=O)[C@]12Cc3c(cc(OC)c(OC)c3OC)[C@H]1N(C)C(=O)c1cc(OC)ccc12 | . | / | . | . | /
CCOc1cccc(CNCCc2c(C)[nH]c3ccc(OC(F)(F)F)cc23)c1O | 39.5 | . | . | . | .
O=C(Nc1ccc(F)cc1F)c1cccnc1Oc1cccc(C(F)(F)F)c1 | / | . | / | / | .
COC(=O)Nc1ccc(N=C(N)N[N+](=O)[O-])cc1 | . | / | . | . | .
Cc1nc(-c2cccc(CN(C)C(=O)Oc3ccc([N+](=O)[O-])cc3)c2)no1 | . | / | -19.1 | . | /
Cc1cc(C(=O)Nc2ccc3c(c2)OCCO3)nn1C(C)(C)C | . | . | . | 56 | /
O=Cc1cn(CCCOc2ccccc2)c2ccccc12 | . | / | -49 | . | .
Cc1ccc2c(c1N)C(=O)c1ccccc1C2=O | / | 55.1 | . | 44.3 | 94.6
CCCC(=O)NC(Oc1ccc(Cl)cc1Cl)C(Cl)(Cl)Cl (stereo not drawn) | . | / | . | . | .
FC(F)(F)CN1C[C@@H]2N[C@H](C1)C2c1ccc(Br)cc1 (stereo partly drawn) | / | / | . | / | /
COc1ccccc1-n1c(Cc2ccccc2)nc2ccccc2c1=O | . | . | -22 | . | .
COP(=O)(NC(C)=O)SC (stereo not drawn) | . | . | / | . | .
CCOC(=O)CNC(=O)N1Cc2cc(Br)ccc2-n2nncc2C1 | / | / | . | . | /
O=C1C(Cl)=CC(=Nc2ccc(O)cc2)C=C1Cl | 36 | . | . | . | .
O=C(c1ccc(Cl)cc1)C1CCCN(Cc2cccc3ncccc23)C1 (stereo not drawn) | . | . | . | . | .
COP(=O)(NC(=O)C(Cl)(Cl)Cl)OC | 27 | . | . | . | /
CC(C)(C)NC(=S)N1CCn2cccc2C1c1cccnc1 (stereo not drawn) | . | / | . | . | .
CN1C(=O)C(=Cc2ccccc2OCc2ccccc2Cl)C(=O)N(C)C1=O | / | / | / | . | .
SMILES | AF4-AF9 inh | esBAF inh | Ecoli rRNA inh | Wnt bcat act | MITF act
O=C1CN=C(c2ccc(Br)cc2)c2oc3ccccc3c2N1 | / | . | / | . | .
CCCCCCC(=O)N/N=C/c1c(O)n(C(C)CC)c(=S)[nH]c1=O (stereo not drawn) | . | . | -23 | . | .
Cc1ccc(-c2nc3ccccc3c(=O)n2-c2ccncc2)cc1 | / | / | / | / | .
CN1C(=O)C(=Cc2c(OCc3cnc(Cl)s3)ccc3ccccc23)C(=O)N(C)C1=O | . | 49.9 | . | . | .
COC(=O)C1=C(c2ccc(F)cc2OCc2ccccc2)C[C@@H]2CC[C@H]1N2C(=O)NC1CC1 | . | . | . | . | .
O=C(N/N=C/c1c(O)n(-c2cccc3ccccc23)c(=O)[nH]c1=O)c1ccncc1 | . | / | . | . | /
CCOc1cc2c(cc1OCC)-n1cccc1C(c1cc(OC)ccc1F)NC2 (stereo not drawn) | 27.4 | . | . | . | .
COC(=O)[C@@H]1[C@@H](CO)[C@@H]2Cn3c(ccc(C4=CCCCC4)c3=O)[C@H]1N2CC1CCCC1 | . | . | . | / | /
COC(=O)[C@H]1[C@H](CO)[C@H]2Cn3c(ccc(-c4ccncc4)c3=O)[C@@H]1N2S(=O)(=O)c1ccccc1F | . | . | . | / | /
COc1cccc(N2CCN(Cc3cccc(Cl)c3)CC2)c1 | . | . | -24 | . | .
COc1ccc(-n2c(-c3ccc(C)cc3)nc3ccccc3c2=O)cc1 | . | / | -27 | . | /

Screening data (PubChem BioAssay)
